The source of these data is PubChem BioAssay (NCATS).

Records with an inconclusive call do not appear. Activity calls are given as the source filed them. Calls come from the whole dose curve; as a rule, active = well fitted curve in the direction sought with a large enough effect; inconclusive = small, poorly fitted or top-dose-only effect, or another doubt; inactive = no such curve, though single readings can be large; an effect the other way counts as inactive or inconclusive.

Test system in the first assay: not listed separately
The assay can be described thus: qHTS for Inhibitors of the Aldehyde Dehydrogenase Family (ALDH1A2, ALDH1A3, ALDH2, ALDH3A1) (AID 2061307). For Potency: test system not described further here; potency is the fitted concentration of half-maximal effect. For activity change, negative = inhibition: % is set by controls: 0 for no effect and ±100 for the full control effect. Note: nearly all actives have a fitted effect of over 50% in size. The following applies: ALDH inhibition qHTS; series mostly up to 50.3 µM; activity change, negative = inhibition: at the top concentration.
Consider `C[C@@H]1O[C@@H](O[C@@H]2[C@@H](O)[C@@H](O[C@]3(CO)O[C@H](CO)[C@@H](O)[C@@H]3OC(=O)/C=C/c3ccc(O)cc3)O[C@H](CO)[C@H]2OC(=O)/C=C/c2ccc(O)cc2)[C@H](O)[C@H](O)[C@H]1O[C@@H]1O[C@@H](C)[C@H](O[C@@H]2OC[C@](O)(CO)[C@H]2O)[C@@H](O)[C@H]1O`, for which the “activity change, negative = inhibition” value is -44.8% [at 14.9 µM] (inactive).
In the case of `N#Cc1ccc2[nH]cc(CCCCN3CCN(c4ccc5oc(C(N)=O)cc5c4)CC3)c2c1`, the Potency is 2.24 µM (active).
The same measure, in the same setting: under `C=CC(=O)N1CCN(C(=O)CNc2cc(I)c(Cl)cc2O)CC1` stands 2.25 µM (active).
Still for that read-out and setting: the value for `O=C(NCCCCCCCCNC(=O)C(Cl)Cl)C(Cl)Cl` was 8.91 µM (active).
In the case of `COC(=O)C1=CO[C@@H](O[C@@H]2O[C@H](COC(=O)/C=C/c3cc(OC)c(O)c(OC)c3)[C@@H](O)[C@H](O)[C@H]2O)[C@@H]2C(CO)=CC[C@H]12`, the “activity change, negative = inhibition” value was -14.7% [at 14.9 µM] (inactive).
Still for that read-out and setting: the value for `OC[C@H]1O[C@@H](OC(CCCCc2ccc(O)cc2)CCc2ccc(O)cc2)[C@H](O)[C@@H](O)[C@@H]1O` (stereo partly drawn) was -22.6% [at 34.4 µM] (inactive).
As to `COCC(=O)NC/C=C/c1ccc2ncnc(Nc3ccc(Oc4ccc(C)nc4)c(C)c3)c2c1`, the Potency is 7.12 µM (active).
With `CCN(Cc1cc(Nc2nc(C)cn3c(-c4cn[nH]c4)cnc23)sn1)C(C)(C)CO`, the “activity change, negative = inhibition” value is -15.4% (inactive).
For the compound `O=C(NCC(=O)N1CCCC1)Nc1ccc2ccccc2c1`, the Potency was 5.04 µM (active).
For the compound `O=C(/C=C/c1ccc(O)c(O)c1)O[C@H]1[C@H](OC2CCCCC2O)O[C@H](CO)[C@@H](O)[C@@H]1O` (stereo partly drawn), the “activity change, negative = inhibition” value was -27.1% [at 34.4 µM] (inactive).
On the same count and under the same terms, the value for `OC[C@H]1O[C@@H](O[C@H]2[C@H](O)[C@@H](CO)O[C@@H](OCc3ccccc3)[C@@H]2O[C@@H]2OC[C@](O)(CO)[C@H]2O)[C@H](O)[C@@H](O)[C@@H]1O` was -48.1% [at 34.4 µM] (inactive).

The next assay deals with Aldehyde dehydrogenase, mitochondrial (Homo sapiens) (UniProt P05091). Kind of assay: qHTS for Inhibitors of the Aldehyde Dehydrogenase Family (ALDH2) Primary screen (AID 2061308).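 Note: plate controls were vehicle for no effect and reference inhibitor for full effect; nearly all actives have a fitted effect of over 55% in size.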 The following applies: ALDH2 enzyme inhibition qHTS, 1536-well; series mostly up to 56 µM; activity change, negative = inhibition: at the top concentration. On the technique in general: qHTS replaces the single test concentration by a dilution series.
As to `C=C[C@H]1[C@H](O[C@@H]2O[C@H](CO)[C@@H](O)[C@H](O)[C@H]2O)OC=C(C(=O)OC)[C@H]1CCOC(=O)c1cc(O)c(O)c(O)c1`, the “activity change, negative = inhibition” value was 2.85% [at 28 µM] (inactive).
Same read-out and setting: under `C[C@@H]1O[C@@H](O[C@@H]2[C@@H](O)[C@@H](O[C@]3(CO)O[C@H](CO)[C@@H](O)[C@@H]3OC(=O)/C=C/c3ccc(O)cc3)O[C@H](CO)[C@H]2OC(=O)/C=C/c2ccc(O)cc2)[C@H](O)[C@H](O)[C@H]1O[C@@H]1O[C@@H](C)[C@H](O[C@@H]2OC[C@](O)(CO)[C@H]2O)[C@@H](O)[C@H]1O` stands -1.46% [at 16.9 µM] (inactive).
Same read-out and setting: the value for `COc1cc(C2Oc3c(OC)cc(CCCO[C@@H]4O[C@H](CO)[C@@H](O)[C@H](O)[C@H]4O)cc3C2CO)ccc1O` (stereo partly drawn) was 11.7% [at 28 µM] (inactive).
As for `N#Cc1ccc2[nH]cc(CCCCN3CCN(c4ccc5oc(C(N)=O)cc5c4)CC3)c2c1`, the “activity change, negative = inhibition” value was 12% (inactive).
Same read-out and setting: under `Cn1cc(-c2ccc3ncc(Cc4ccc5ncccc5c4)n3n2)cn1` stands 8.65% (inactive); under `C=CC(=O)N1CCN(C(=O)CNc2cc(I)c(Cl)cc2O)CC1`, -15.1% (inactive); under `C=CC(=O)Nc1cccc(Nc2nc(Nc3ccc(Oc4ccnc(C(=O)NC)c4)cc3)ncc2F)c1`, -5.96% (inactive).
Consider `OCC(O)C(c1c[nH]c2ccccc12)c1c[nH]c2ccccc12` (stereo not drawn), for which the “activity change, negative = inhibition” value is -6.18% (inactive).
On the same count and under the same terms, under `Oc1ccc(Nc2nc(-c3ccc(Cl)cc3)cs2)cc1` stands -8.42% (inactive); under `COC(=O)C1=CO[C@@H](O[C@@H]2O[C@H](COC(=O)/C=C/c3cc(OC)c(O)c(OC)c3)[C@@H](O)[C@H](O)[C@H]2O)[C@@H]2C(CO)=CC[C@H]12`, -2.21% [at 16.9 µM] (inactive); under `OC[C@H]1O[C@@H](OC(CCCCc2ccc(O)cc2)CCc2ccc(O)cc2)[C@H](O)[C@@H](O)[C@@H]1O` (stereo partly drawn), -15% [at 28 µM] (inactive).
Regarding `COCC(=O)NC/C=C/c1ccc2ncnc(Nc3ccc(Oc4ccc(C)nc4)c(C)c3)c2c1`, the “activity change, negative = inhibition” value was 3.09% (inactive).
In the case of `OC/C=C/C=C/[C@H]1Cc2cc(O)cc(O)c2O1`, the “activity change, negative = inhibition” value is -15.7% (inactive).
On to `CCN(Cc1cc(Nc2nc(C)cn3c(-c4cn[nH]c4)cnc23)sn1)C(C)(C)CO`, for which the “activity change, negative = inhibition” value was -5.77% (inactive).
Still for that read-out and setting: the value for `COc1cc2ncc(-c3ccccc3)nc2cc1OC` was -0.561% (inactive); that for `OC[C@@]1(O)CO[C@@H](OC[C@H]2O[C@@H](Oc3c[nH]c4ccccc34)[C@H](O)[C@@H](O)[C@@H]2O)[C@@H]1O` was -5.33% [at 28 µM] (inactive).
Still for that read-out and setting: under `C[C@@H]1O[C@@H](O[C@H]2[C@H](O[C@H]3CO[C@@H](O[C@H]4CC[C@@]5(C)C(CC[C@]6(C)C5CC[C@]57OC[C@@]8(CC[C@](C)(CO)CC85)[C@H](O)C[C@]76C)C4(C)C)[C@H](O[C@@H]4O[C@H](CO)[C@@H](O)[C@H](O)[C@H]4O)[C@H]3O)O[C@H](CO)[C@@H](O)[C@@H]2O)[C@H](O)[C@H](O)[C@H]1O` (stereo partly drawn) stands 17.1% [at 16.9 µM] (inactive).
